Screen size: about 190,000 compounds; about 3,100 (1.6%) were called active. Cut-off read from the data, not from the text of the source: active = fold change above about 3.3; inconclusive = no clear call, values can overlap the other calls; inactive = below that. Many of the other results were omitted from the sample, so actives are more common in it than they were.
Test: activators of NF-kB expression in neurons, primary screen, cell-based, HTS (AID 1239)
Settings: human neuronal cells, NF-kB reporter expression; at 12.5 µM; hits give high values

Fold change, active:
Cc1ccc(NC(=S)Nc2ncccc2C)c(C)c1 3.74
O=C(Nc1ccn(Cc2ccccc2)n1)c1n[nH]c([N+](=O)[O-])c1Cl 3.79
O=[N+]([O-])c1ccc(N2CCN(c3ccc(O)cc3)CC2)c(Cl)c1 4.06
Cc1cc(N)n2nc(-c3ccc(C(C)(C)C)cc3)cc2n1 5.07
CCc1ccc(NC2Nc3cc(C)nn3S2)cc1 (configuration not stated) 4.6
NC(N)=Nc1nc2ccc(Br)cc2c(=O)[nH]1 3.87
CCOC1CS(=O)(=O)CC1OCC (configuration not stated) 5.97
OCCC1CN(Cc2ccc3nsnc3c2)CCN1C1CCCC1 (configuration not stated) 5.55
CCOC(=O)CSC1=N/C(=C/c2ccc(-n3cncn3)cc2)C(=O)N1C(C)=O 4.34
COc1cccc(/C=C/C(=O)Nc2ccc3c(c2)OCCO3)c1 6.74
C#CCSc1nnc(-c2sc3ccccc3c2Cl)o1 3.81
COc1cccc(-c2nc3cc(C)ccc3o2)c1 6.47
COc1cccc(C(=O)Nc2ccc(N3CCCC3)cc2)c1 3.3
COc1ccc(C(=O)Nc2ccc(F)cc2F)cc1 3.39
CNc1nc(Nc2ccc(C)c(Cl)c2)nc(N)c1[N+](=O)[O-] 5.21
O=C(c1cc(-c2cccs2)on1)N1CCCCC1 5.06
N/C(=N\OC(=O)c1ccc2c(c1)OCO2)c1ccc(Br)cc1 3.37
Cc1ccccc1Nc1nc(N)nc(CSc2ccccc2)n1 5.08

Fold change, inactive:
COCCNc1nc2nonc2nc1N1CCCC1c1nccs1 (configuration not stated) 1.05
COCCNc1nc(N)c([N+](=O)[O-])c(NCCO)n1 0.91
O=C(CN1CCOCC1)Nc1ccc(NC(=O)CN2CCOCC2)c(Cl)c1 1.01
O=C(OCc1ccc(Br)cc1)c1cccc(-c2nnc(-c3ccccc3)o2)c1 1.7
COc1ccc(C(=O)Nc2ccc3c(c2)OCO3)cc1OC 2.06
CCc1c(C)sc(NC(=O)/C=C/c2ccc3c(c2)OCO3)c1C(=O)OC 1.05
Cc1ccccc1NCC(=O)N/N=C\c1ccc([N+](=O)[O-])s1 0.63
CSCCC(Nc1nc2ccccc2s1)C(=O)O (configuration not stated) 1.16
O=C(OCC(=O)c1cccs1)c1ccc([N+](=O)[O-])o1 0.88
COc1cc([N+](=O)[O-])ccc1NC(=S)N1CCN(c2ccccn2)CC1 1
O=C(c1ccc(N2CCOCC2)c([N+](=O)[O-])c1)N1CCN(S(=O)(=O)c2cccs2)CC1 1.15
Cc1ccc(Cn2ccc(NC(=O)c3cc(C(C)C)on3)n2)cc1 1.16
COc1ccc(-c2cc(C(=O)NCCCn3ccnc3)no2)cc1 1.83
COc1ccc(/C=N/NC(=O)Nc2ccc3nsnc3c2)c(OC)c1 1.11
COC(=O)CCNC(=O)c1ccc2[nH]c(C)c(C)c2c1 0.99
Cc1ccc2nc(COc3ccc(N(C)S(=O)(=O)c4ccccc4)cc3)cc(=O)n2c1 1.11
CCN(CC)CCNS(=O)(=O)c1ccc(/C=C/C(=O)O)cc1 1.3
Cc1nn(C)c(C)c1Sc1ccccc1N 0.93
CC(C)CC(=O)NC(=S)NCc1ccccc1 1.01
CN(C)c1ccnc2sc3c(=O)n(Cc4ccccc4)cnc3c12 0.86
Cc1c(CN2CCCC(C(=O)c3cccc(Cl)c3)C2)c(=O)n(-c2ccccc2)n1C (configuration not stated) 1.12
CSCC(=O)N1CCCC(C(=O)c2cc(F)ccc2F)C1 (configuration not stated) 1.18
CCOC(=O)CCCNC(=O)COC(=O)/C=C/c1ccc2c(c1)OCO2 1.06
N/C(=N\OC(=O)CC1CCCCC1)c1ccccc1 1.45
Cc1ccc(-c2cc(C(=O)N3CCc4ccccc4C3)no2)cc1 1.06
COC(c1ccccc1)c1nnc(CCC(=O)N2CCN(CCOc3ccccc3)CC2)o1 (configuration not stated) 1.23
S=c1[nH]ccn1-c1ccc(Cl)cc1 1.14
COc1ccc(/C=C(\C#N)C(=O)ONC2=NCCCCC2)cc1 1.26
COC(=O)c1ccc(COC(=O)c2cnccn2)cc1 1.22
CC(NCc1nc2ccccc2n1C)C12CC3CC(CC(C3)C1)C2 (configuration not stated) 0.85
COC(=O)c1nc2ccccc2s1 0.91
O=C1CN(C(=O)CN2C(=O)NC3(CCCCC3)C2=O)c2ccccc2N1 1.43
CCn1c(N)c(Br)c(=O)[nH]c1=O 0.94
CSc1ccccc1C(=O)NCc1ccccc1 1.09
Clc1ccc(-c2csc(-c3ccncc3)n2)cc1 1.8
COc1ccc(-n2nc3c(c2NC(=O)c2ccc(N4C(=O)CCC4=O)cc2)CSC3)cc1 1.2
Cc1ccc(C(=O)N/C(=C\c2cccs2)C(=O)NCCc2ccccn2)cc1C 1.8
O=C(/C=C/c1ccc(Cl)cc1)Nc1ccc(Br)cn1 1.07
COc1ccc(NC(=O)Nc2ccc3nc(C)c(C)nc3c2)cc1 0.77
COc1ccc(N2CCN(C(=O)/C(C#N)=C/c3ccccc3)CC2)cc1 0.72
CCOC(=O)c1c(N)nn(C(=O)c2ccccc2)c1-c1ccccc1 1.07
COc1ccc(-n2ncc3c(N4CCCc5ccccc54)ncnc32)cc1 1
O=C(COc1cccc2ccccc12)Nc1cc(S(=O)(=O)N2CCOCC2)ccc1N1CCOCC1 0.47
CC1=NCCN1S(=O)(=O)c1cccc([N+](=O)[O-])c1 1.03
CC1(C)C2CC=C(/C=N/NC(=O)C3CC3)C1C2 (configuration not stated) 1.13
O=C(Oc1cccc(NC2=NS(=O)(=O)c3ccccc32)c1)c1ccncc1 1.14
O=[N+]([O-])c1cccc(/C([O-])=C(/C(=S)Nc2ccccc2F)[n+]2ccccc2)c1 1.02
CCc1cc2c(=O)c(-c3ccc(F)cc3)c(C(F)(F)F)oc2cc1OCC(=O)O 1.1
CCCCCC(=O)Nc1ccc2oc(-c3ccncc3)nc2c1 0.96
O=C(Nc1cccc([N+](=O)[O-])c1)c1ccc2c(c1)OCO2 1.37
CCOC(=O)/C(C#N)=C/c1ccc(N2CCN(Cc3ccccc3)CC2)cc1 0.98
COc1ccc(OC)c(C(=O)CSc2nnc(-c3cccs3)o2)c1 1.11
COc1ccccc1N1CCN(/N=C\C(Br)=C\c2ccccc2)CC1 1.33
COc1cc(NC(=O)c2cccs2)ccc1NC(=O)c1ccccc1Cl 0.87
Cc1ccc(-c2nn(-c3cccc(F)c3)cc2CNCCc2ccncc2)o1 0.82
O=C(Nc1cccc(-c2nnc(-c3ccccc3)o2)c1)C1CCCO1 (configuration not stated) 0.88
O=c1[nH]n(-c2ccc([N+](=O)[O-])cc2)c(=O)c2ccccc12 1
CC(=O)Nc1ccn(Cc2c(F)cccc2Cl)n1 1.2
COc1ccc(-c2nc3cc([N+](=O)[O-])ccc3o2)cc1OC 1.48
CC1CC(C)CN(S(=O)(=O)c2ccc(C(=O)NN3CCOCC3)cc2)C1 (configuration not stated) 1.27
CC1CCN(CC(=O)c2c[nH]c3ccccc23)CC1 0.78
Cc1ccnc(NC(=O)CCC(=O)N(CC(=O)NCc2ccccc2)Cc2ccco2)c1 0.85
CN(C)C(CNC(=O)c1cccc(C#N)c1)c1ccco1 (configuration not stated) 1.15
COc1cccc(C(=O)Nc2ccc(NC(=O)c3ccco3)cn2)c1 1.03
COc1cc(OC)c(C2=NOC(C(=O)Nc3c(C)n(C)n(-c4ccccc4)c3=O)C2)cc1Cl (configuration not stated) 0.97
CN(c1ccccc1)c1ccc(/C=c2\s/c(=C(/C#N)C(=O)C(C)(C)C)n(Cc3ccco3)c2=O)cc1 1.52
COCCNC(=S)N1CCC(NC(=O)C23CC4CC(CC(C4)C2)C3)CC1 0.98
COc1cccc(-c2nc(S(=O)(=O)c3ccccc3)c(N3CCOCC3)o2)c1 1.11
COCCNC(=O)/C(C#N)=C/c1nc(N(C)C)n(-c2ccc(F)cc2)c1Cl 1.11
COc1ccc(/C=C/C(=O)Nc2ccc3c(c2)OCCO3)cc1OC 0.68
CC1(C)CC(=O)C(C2c3ccccc3S(=O)(=O)c3ccccc32)C(=O)C1 1.19
Cc1ccc(C(=O)OCc2nc(N)nc(Nc3ccccc3C)n2)cc1 0.92
O=C(Nc1cccc(-c2nc3ncccc3o2)c1)c1ccco1 0.74
Cc1cccc(C(=O)N2CCCN(C(=O)c3cccc(C)c3)CC2)c1 1.1
CN(C)c1ccc(C=C2C(=O)OC3(CCCC3)OC2=O)cc1 1.03
COc1cccc(CNC(=O)CCC2CCCN(C(=O)c3ccoc3C)C2)c1 (configuration not stated) 1.11
Cc1ccc(S(=O)(=O)N(NC2=NS(=O)(=O)c3ccccc32)C(=O)c2ccccc2)cc1 1.06
CCOc1ccc(Nc2nc(Cl)nc(N3CCN(c4ccc(OC)cc4)CC3)n2)cc1 0.61
COC(=O)CSc1nc(C)c2ccc(OC)cc2n1 1.13
COc1ccc(Cl)cc1C(=O)NCC#N 0.94
CCOc1ncccc1C(=O)OCC(=O)NC1CC1 1.17
CC(=O)Nc1cccc(-c2cnc3ccccc3n2)c1 2.74
C=CCn1nc(-c2ccccc2)c2c(C)onc2c1=O 1.1
COc1ccc(-c2noc(CSc3ccc(C)cc3)n2)cc1 1.04

Source: PubChem BioAssay AID1239 (SRMLSC, 2008)
